# Test results from PubChem BioAssay (NCATS).
# Inconclusive results are not listed. Activity calls are given as the source filed them. Calls follow the shape of the dose curve; as a rule, active = well fitted cell-killing curve with a large enough effect; inconclusive = small, poorly fitted or top-dose-only effect, or effect the other way; inactive = flat fitted curve, though single readings scatter.
# Test: qHTS assay for cell viability of the p53RE-bla HCT-116 cell line (AID 743292); also: nearly all actives have a fitted effect of over 55% in size
# Conditions: p53RE-bla HCT-116 viability, ATP luminescence, 16 h; series mostly up to 95 µM; activity change, negative = cytotoxicity: at the top concentration
# Source text: U.S. Tox21 Program National Center for Advancing Translational Sciences [NCATS] NIH Chemical Genomics Center [NCGC] U.S. Environmental Protection Agency [EPA] National Institutes of Environmental Health Sciences [NIEHS] National Toxicology Program [NTP] U.S. Food and Drug Administration [FDA] Tox21 Assay Overview: The CellTiter-Glo Luminescent Cell Viability Assay (Promega, Madison, WI) is a homogeneous method to determine the number of viable cells in culture based on quantitation of the ATP present, which signals the presence of metabolically active cells. This cell viability assay was used to screen environmental chemicals in the CellSensor p53RE-bla HCT-116 cell line (Invitrogen).
# Tox21 Assay Protocol Summary: Cell viability after compound treatment was measured using a luciferase-coupled ATP quantitation assay (CellTiter-Glo viability assay, Promega, Madison, WI) in CellSensor p53RE-bla HCT-116 cell line (Invitrogen). Total intracellular ATP content corresponds to the number of metabolically competent cells after compound treatment. The cells were dispensed at 4,000 cells/5 uL/well in 1,536-well white/solid bottom assay plates using a Flying Reagent Dispenser (Aurora Discovery, San Diego, CA). The cells were incubated for 5 h at 37 C, followed by the addition of 23 nL of compounds dissolved in DMSO, positive controls or DMSO only using a pintool work station (Kalypsys, San Diego, CA). The assay plates were incubated for 16 h at 37 C, followed by the addition of 5 uL/well of CellTiter-Glo reagent. After 30 min incubation at room temperature, the luminescence intensity of the plates was measured using a ViewLux plate reader (PerkinElmer, Shelton, CT).
# % is scaled to controls: 0 for no effect and ±100 for the full control effect; potency is read from the fitted curve at half-maximal effect.
Compound,"activity change, negative = cytotoxicity",Potency
CNc1nc(=O)n(C2CCCCC2)c(=O)n1C,5.11% (inactive),
C=CCOC(=O)CC(C)C,-3.87% (inactive),
C#CCOC(=O)[C@@H](C)Oc1ccc(Oc2ncc(Cl)cc2F)cc1,-5.87% (inactive),
C=CCCCCCCCCCC,-2.81% (inactive),
CCC(=O)OCCc1ccccc1,6.64% (inactive),
C=C(C)C(=O)OCCOC(=O)C(=C)C,-13.6% (inactive),
CC(C)CCCCOC(=O)c1ccccc1C(=O)OCCCCC(C)C,-3.96% (inactive),
O=C(O)c1cc(O)c2ccccc2c1O,,39.8 µM (active)
CCCOC(=O)NCCCN(C)C,5.19% (inactive),
CCCCCCCC(=O)OC,-6.41% (inactive),
CC1(C)CC(N)CC(C)(CN)C1 (stereo not given),-9.07% (inactive),
OCCOCCOCCOCCOCCO,0.866% (inactive),
CCCCCCCCCCCCCCCC,-1.21% (inactive),
c1ccc(OCCOc2ccccc2)cc1,1.22% (inactive),
CCCCN(CCCC)CCCCCCN(CCCC)CCCC,0.561% (inactive),
COC(=O)C(C)Oc1ccc(Oc2ncc(C(F)(F)F)cc2Cl)cc1 (stereo not given),-0.867% (inactive),
CC1(C)C(=O)N(Cl)C(=O)N1Cl,-13.5% (inactive),
CCCCCCC(O)CCCCCCCCCCC(=O)OC (stereo not given),-6.68% (inactive),
CCCCOCCOCCOCCO,5.96% (inactive),
CCSC(=O)N(CC(C)C)CC(C)C,5.29% (inactive),

Compound,"activity change, negative = cytotoxicity",Potency
C=C[Si](C)(C)O[Si](C)(C)C=C,-1.08% (inactive),
CCCCCCC(C)(C)S,-7.8% (inactive),
CCCC/C=C\CCCCCCCCCC=O,1.49% (inactive),
CN(C)C(=O)Nc1ccccc1,-4.82% (inactive),
CC1(C)[C@@H](C=C(Cl)Cl)[C@@H]1C(=O)OCc1cccc(Oc2ccccc2)c1,-17.7% (inactive),
CCCCOCC(C)OCC(C)O (stereo not given),-7.09% (inactive),
COCCO,,inactive
C=C(C)C(=O)OCCC[Si](OC)(OC)OC,-2.82% (inactive),
CC(C)c1cccc(C(C)C)c1,-1.66% (inactive),
Cc1cc(Cc2cc(C)cc(C(C)(C)C)c2O)c(O)c(C(C)(C)C)c1,,44.7 µM (active)
O=C(O)CN(CCO)CCN(CC(=O)O)CC(=O)O,-2.34% (inactive),
CCCCCCCCCCCCN,-14.5% (inactive),
COC(=O)c1ccc(I)cc1S(=O)(=O)NC(=O)Nc1nc(C)nc(OC)n1,7.07% (inactive),
Cc1c(Cl)cccc1Cl,4.56% (inactive),
CCCCCCCCCC(C)=O,14% (inactive),
Cc1cc(C)c(N)c(Cl)c1,-8.27% (inactive),
C1CCC2(CCCCO2)OC1,4.34% (inactive),
CCCCC(CC)C(=O)OCCOCCOCCOC(=O)C(CC)CCCC (stereo not given),-4.71% (inactive),
COc1ccccc1NC(=O)CC(C)=O,2.62% (inactive),
CO[Si](CCCOCC1CO1)(OC)OC (stereo not given),2.11% (inactive),
